Reference: PubChem BioAssay (Tox21)
Unmarked numbers belong to inactive results. Inconclusive results are not listed. A call without a number means that no potency is given here. Activity calls are given as the source filed them. Unless noted, calls come from the whole dose curve; as a rule, active = well fitted curve in the direction sought with a large enough effect in the repeat runs; inconclusive = weak or mixed curves; inactive = no such curve, though single readings can be large; an effect the other way counts as inactive or inconclusive.

What was measured:
[1] = qHTS assay to test for compound auto fluorescence at 535 nm (green) in HEK293 cells (AID 720680)
[2] = qHTS assay to test for compound auto fluorescence at 460 nm (blue) in HEK293 cell free culture (AID 720681)
How it was run: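 Blue fluorescence (Ex 405/Em 460 nm, triamterene-equivalent) was read immediately after pin transfer of compound or DMSO into medium (DMEM, 10% FBS) without cells.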

[3] = qHTS assay to test for compound auto fluorescence at 535 nm (green) in HEK293 cell free culture (AID 720682)
How it was run: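 Cell-free medium (DMEM, 10% FBS) receives compound or DMSO by pintool. Plate read directly at Ex 485/Em 535 nm. Signal converted to fluorescein equivalency.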

[4] = qHTS assay to test for compound auto fluorescence at 590 nm (red) in HEK293 cell free culture (AID 720683)
How it was run: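 Red-channel autofluorescence of compounds in culture medium (DMEM, 10% FBS), no cells, measured at 540/590 nm. Rose Bengal sodium is the reference fluorophore for equivalence.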

[5] = qHTS assay to test for compound auto fluorescence at 590 nm (red) in HepG2 cell free culture (AID 720684)
How it was run: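 No cells present: MEM + 10% FBS only. Compound pinned in, red label read (540/590 nm). Activity = fluorescence equivalent to Rose Bengal sodium.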

[6] = qHTS assay to test for compound auto fluorescence at 460 nm (blue) in HepG2 cell free culture (AID 720685)
How it was run: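 Cell-free plates of MEM plus 10% FBS received 23 nL compound or DMSO vehicle; blue-channel (405/460 nm) intensity scored against triamterene as reference fluorophore.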

[7] = qHTS assay to test for compound auto fluorescence at 535 nm (green) in HepG2 cell free culture (AID 720686)
[8] = qHTS assay to test for compound auto fluorescence at 460 nm (blue) in HepG2 cells (AID 720687)
How it was run: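 Blue-channel autofluorescence (Ex/Em 405/460 nm, triamterene-equivalent) was measured after 1 hr compound exposure at 37 C, 5% CO2. Cells were HepG2, plated overnight at 37 C in MEM plus 10% FBS.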

[9] = qHTS assay to identify small molecule antagonists of the glucocorticoid receptor (GR) signaling pathway - cell viability counter screen (AID 720693); note: nearly all actives have a fitted effect of over 55% in size
[10] = qHTS assay for identifying genotoxic compounds that show differential cytotoxicity against isogenic chicken DT40 cell lines with known DNA damage response pathways - wild type cell line (AID 743012); note: nearly all actives have a fitted effect of over 60% in size; note: potency is the fitted concentration of half-maximal effect
How it was run: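 Viability of DNA repair-proficient chicken DT40 cells was assessed by CellTiter-Glo luminescence following 40 h compound exposure at 37 C/5% CO2.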

[11] = qHTS assay to identify small molecule antagonists of the androgen receptor (AR) signaling pathway - cell viability counter screen (AID 743033; note: nearly all actives have a fitted effect of over 45% in size)
[12] = qHTS assay to identify small molecule antagonists of the androgen receptor (AR) signaling pathway using the MDA cell line - cell viability counter screen (AID 743041; note: nearly all actives have a fitted effect of over 45% in size)
How it was run: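 Using the breast carcinoma line MDA-kb2 AR-luc, test chemicals were co-incubated with R1881 for 16 h; CellTiter-Fluor reagent, added at 15.5 h, provided a fluorescence measure of live cells.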

[13] = qHTS assay for identifying genotoxic compounds that show differential cytotoxicity against isogenic chicken DT40 cell lines with known DNA damage response pathways - Rad54/Ku70 mutant cell line (AID 743015); note: nearly all actives have a fitted effect of over 60% in size; note: potency is the fitted concentration of half-maximal effect
[14] = biological target: Androgen receptor (Homo sapiens) (UniProt P10275); assay: qHTS assay to identify small molecule agonists of the androgen receptor (AR) signaling pathway (AID 743036; active = well fitted activation curve with a large enough effect in the signal ratio in the repeat runs, with a control signal flat, not every such curve was filed as active; the % refers to the signal ratio)
Androgen receptor (Homo sapiens), sequence (P10275 whole entry, looked up): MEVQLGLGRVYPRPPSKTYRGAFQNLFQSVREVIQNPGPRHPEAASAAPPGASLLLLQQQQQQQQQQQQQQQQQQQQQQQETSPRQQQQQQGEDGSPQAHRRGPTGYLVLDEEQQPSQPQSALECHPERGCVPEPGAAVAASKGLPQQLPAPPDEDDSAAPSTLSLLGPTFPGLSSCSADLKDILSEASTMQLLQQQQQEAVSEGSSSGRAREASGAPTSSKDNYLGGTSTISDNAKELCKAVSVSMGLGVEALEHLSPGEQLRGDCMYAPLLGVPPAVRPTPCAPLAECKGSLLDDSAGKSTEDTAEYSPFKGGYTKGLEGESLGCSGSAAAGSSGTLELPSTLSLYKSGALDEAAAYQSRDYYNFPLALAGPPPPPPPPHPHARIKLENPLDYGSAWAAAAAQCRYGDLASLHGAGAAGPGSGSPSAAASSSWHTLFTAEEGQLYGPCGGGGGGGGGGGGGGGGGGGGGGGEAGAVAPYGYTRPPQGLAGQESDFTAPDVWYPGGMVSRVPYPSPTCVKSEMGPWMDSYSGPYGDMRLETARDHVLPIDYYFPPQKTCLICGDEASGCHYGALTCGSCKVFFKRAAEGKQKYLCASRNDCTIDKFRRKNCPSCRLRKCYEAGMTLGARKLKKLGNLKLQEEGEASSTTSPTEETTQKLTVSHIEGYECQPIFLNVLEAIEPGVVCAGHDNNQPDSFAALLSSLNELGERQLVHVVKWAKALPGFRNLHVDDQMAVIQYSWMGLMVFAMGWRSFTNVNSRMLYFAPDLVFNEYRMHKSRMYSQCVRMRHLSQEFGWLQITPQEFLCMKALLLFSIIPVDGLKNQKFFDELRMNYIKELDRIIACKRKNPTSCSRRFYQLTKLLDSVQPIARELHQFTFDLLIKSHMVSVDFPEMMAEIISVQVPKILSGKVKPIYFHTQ
How it was run: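 AR-bla HEK293 cells, 2,000/well; 4 h preincubation 37C/5% CO2; compound (DMSO) 16 h at 37C; LiveBLAzer B/G FRET substrate 2 h RT; fluorescence intensity read-out.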

[15] = biological target: Androgen receptor (Homo sapiens) (UniProt P10275); assay: qHTS assay to identify small molecule agonists of the androgen receptor (AR) signaling pathway using the MDA cell line (AID 743040; note: nearly all actives have a fitted effect of over 20% in size)
How it was run: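 Stable MMTV-luciferase reporter in MDA-kb2 cells; note the promoter carries GR as well as AR response elements. 16 h compound treatment, 37C, 0% CO2; ONE-Glo luminescence endpoint.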

[16] = biological target: Androgen receptor (Homo sapiens) (UniProt P10275); assay: qHTS assay to identify small molecule antagonists of the androgen receptor (AR) signaling pathway using the MDA cell line (AID 743042; note: nearly all actives have a fitted effect of over 55% in size)
How it was run: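 Antagonist mode: compounds plus R1881 agonist added to MDA-kb2 AR-luc cells, incubated 16 h at 37C. Luciferase reporter luminescence quantified, with multiplexed CellTiter-Fluor readout for cell viability.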

[17] = qHTS assay for identifying genotoxic compounds that show differential cytotoxicity against isogenic chicken DT40 cell lines with known DNA damage response pathways - Rev3 mutant cell line (AID 743014); note: nearly all actives have a fitted effect of over 55% in size
[18] = biological target: Androgen receptor (Homo sapiens) (UniProt P10275); assay: qHTS assay to identify small molecule antagonists of the androgen receptor (AR) signaling pathway (AID 743035; active = well fitted inhibition curve with a large enough effect in the signal ratio in the repeat runs, not every such curve was filed as active; the % refers to the signal ratio)
How it was run: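 Reporter HEK293 cells were exposed to compounds and R1881 overnight (16 h, 37C); beta-lactamase activity was then quantified by FRET fluorescence.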

Structure (SMILES): CC(COC(C)(C)C)OCCCO (stereo not given)
- outcome [1]: inactive
- outcome [2]: inactive
- outcome [3]: inactive
- outcome [4]: inactive
- outcome [5]: inactive
- outcome [6]: inactive
- outcome [7]: inactive
- outcome [8]: inactive
- outcome [9]: inactive
- Potency [10]: inactive
- Potency [11]: inactive
- Potency [12]: inactive

Structure (SMILES): COC(=O)c1ccccc1C(=O)c1ccc(OCCN2CCCCC2)cc1
- outcome [1]: inactive
- outcome [2]: inactive
- outcome [3]: inactive
- outcome [4]: inactive
- outcome [5]: inactive
- outcome [6]: inactive
- outcome [7]: inactive
- outcome [8]: inactive
- outcome [9]: inactive
- Potency [10]: 1.88 µM (active)
- Potency [13]: 2.11 µM (active)
- Potency [11]: inactive
- Potency [12]: inactive

Structure (SMILES): CC1=CCC(C(C)C)=CC1
- outcome [1]: inactive
- outcome [2]: inactive
- outcome [3]: inactive
- outcome [4]: inactive
- outcome [5]: inactive
- outcome [6]: inactive
- outcome [7]: inactive
- outcome [8]: inactive
- outcome [9]: inactive
- Potency [13]: inactive
- Potency [11]: inactive
- Potency [12]: inactive

Structure (SMILES): CC(=O)NCc1c(I)c(NC(C)=O)c(I)c(C(=O)O)c1I
- outcome [1]: inactive
- outcome [2]: inactive
- outcome [3]: inactive
- outcome [4]: inactive
- outcome [5]: inactive
- outcome [6]: inactive
- outcome [7]: inactive
- outcome [8]: inactive
- Potency [10]: inactive
- Potency [13]: inactive
- Potency [11]: inactive
- outcome [14]: inactive
- outcome [15]: inactive
- Potency [12]: inactive
- Potency [16]: inactive

Structure (SMILES): CC(C)C(=O)OCCc1ccccc1
- outcome [1]: inactive
- outcome [2]: inactive
- outcome [3]: inactive
- outcome [4]: inactive
- outcome [5]: inactive
- outcome [6]: inactive
- outcome [7]: inactive
- outcome [8]: inactive
- outcome [9]: inactive
- Potency [10]: inactive
- Potency [13]: inactive
- Potency [11]: inactive
- Potency [12]: inactive

Structure (SMILES): COc1cc2c(cc1OC)[C@@H]1CC(=O)[C@@H](CC(C)C)CN1CC2
- outcome [1]: inactive
- outcome [2]: inactive
- outcome [3]: inactive
- outcome [4]: inactive
- outcome [5]: inactive
- outcome [6]: inactive
- outcome [7]: inactive
- outcome [8]: inactive
- outcome [9]: inactive
- Potency [10]: 23.7 µM (active)
- Potency [13]: 29.8 µM (active)
- Potency [11]: inactive
- Potency [12]: inactive

Structure (SMILES): CCOC(=O)c1ccc(OC(=O)CCCCCN=C(N)N)cc1
- fluorescence, % of fluorescein [1]: -0.102% [at 18.6 µM]
- fluorescence, % of fluorescent control [2]: -0.0274% [at 18.6 µM]
- activity change [3]: -0.162% [at 18.6 µM]
- fluorescence, % of fluorescent control [4]: 0.226% [at 18.6 µM]
- fluorescence, % of Rose Bengal [5]: -0.0877% [at 18.6 µM]
- fluorescence, % of fluorescent control [6]: 0.0222% [at 18.6 µM]
- fluorescence, % of fluorescein control [7]: -0.0655% [at 18.6 µM]
- fluorescence, % of fluorescent control [8]: 0.0159% [at 18.6 µM]
- outcome [9]: inactive
- Potency [13]: inactive
- Potency [12]: inactive

Structure (SMILES): CCCC/C=C\CCCCCCCCCC=O
- outcome [1]: inactive
- outcome [2]: inactive
- outcome [3]: inactive
- outcome [4]: inactive
- outcome [5]: inactive
- outcome [6]: inactive
- outcome [7]: inactive
- outcome [8]: inactive
- outcome [9]: inactive
- Potency [17]: inactive
- Potency [13]: inactive
- Potency [12]: inactive

Structure (SMILES): CCCOC(=O)C(C)O (stereo not given)
- outcome [1]: inactive
- outcome [2]: inactive
- outcome [3]: inactive
- outcome [4]: inactive
- outcome [5]: inactive
- outcome [6]: inactive
- outcome [7]: inactive
- outcome [8]: inactive
- Potency [18]: inactive
- outcome [14]: inactive
- outcome [15]: inactive
- Potency [12]: inactive
- Potency [16]: inactive

Structure (SMILES): COCCOC(=O)C1=C(C)NC(C)=C(C(=O)OC(C)C)C1c1cccc([N+](=O)[O-])c1 (stereo not given)
- outcome [1]: inactive
- outcome [2]: inactive
- outcome [3]: inactive
- outcome [4]: inactive
- outcome [5]: inactive
- outcome [6]: inactive
- outcome [7]: inactive
- outcome [8]: inactive
- outcome [9]: inactive
- Potency [10]: 26.6 µM (active)
- Potency [13]: 23.7 µM (active)
- Potency [11]: inactive
- Potency [12]: inactive

Structure (SMILES): O=C(NCCc1c[nH]c2ccccc12)c1cccnc1
- outcome [1]: inactive
- outcome [2]: inactive
- outcome [3]: inactive
- outcome [4]: inactive
- outcome [5]: inactive
- outcome [6]: inactive
- outcome [7]: inactive
- outcome [8]: inactive
- outcome [9]: inactive
- Potency [10]: inactive
- Potency [17]: inactive
- Potency [13]: inactive
- outcome [14]: inactive
- outcome [15]: inactive
- Potency [12]: inactive
- Potency [16]: inactive

Structure (SMILES): C=C1CC/C=C(\C)CC[C@@H]2[C@@H]1CC2(C)C
- outcome [1]: inactive
- outcome [2]: inactive
- outcome [3]: inactive
- outcome [4]: inactive
- outcome [5]: inactive
- outcome [6]: inactive
- outcome [7]: inactive
- outcome [8]: inactive
- outcome [9]: inactive
- Potency [10]: inactive
- Potency [13]: inactive
- Potency [11]: inactive
- Potency [12]: inactive

Structure (SMILES): CC/C=C\CC1=C(C)CCC1=O
- outcome [1]: inactive
- outcome [2]: inactive
- outcome [3]: inactive
- outcome [4]: inactive
- outcome [5]: inactive
- outcome [6]: inactive
- outcome [7]: inactive
- outcome [8]: inactive
- outcome [9]: inactive
- Potency [10]: inactive
- Potency [17]: inactive
- Potency [13]: inactive
- outcome [14]: inactive
- outcome [15]: inactive
- Potency [12]: inactive

Structure (SMILES): Nc1nnc(-c2cccc(Cl)c2Cl)c(N)n1
- outcome [1]: inactive
- outcome [2]: inactive
- outcome [3]: inactive
- outcome [4]: inactive
- outcome [5]: inactive
- outcome [6]: inactive
- outcome [7]: inactive
- outcome [8]: inactive
- Potency [10]: inactive
- Potency [17]: inactive
- Potency [11]: inactive
- Potency [12]: inactive

Structure (SMILES): NNc1nnc(NN)c2ccccc12
- outcome [1]: inactive
- outcome [2]: inactive
- outcome [3]: inactive
- outcome [4]: inactive
- outcome [5]: inactive
- outcome [6]: inactive
- outcome [7]: inactive
- outcome [8]: inactive
- outcome [9]: inactive
- Potency [10]: inactive
- Potency [17]: inactive
- Potency [12]: inactive
